Rows were chosen to be rich in hits. Some 10% of all compounds tested hit in one or more screens of this group.
Six1-Eya2 blk: blocks human Six1 binding to Eya2. AlphaScreen GST-Six1/His-Eya2 binding, biochemical; stronger effect = lower value. Q15475+O00167. activity change, % (concentration not given with the values). 360,000 compounds, 0.56% hits. AID 651725; in the data active = activity change below about -65%; inconclusive = mostly about -30% to -63%; note: % is set by controls: 0 for no effect and ±100 for the full control effect
Target sequence (O00167 whole entry, looked up): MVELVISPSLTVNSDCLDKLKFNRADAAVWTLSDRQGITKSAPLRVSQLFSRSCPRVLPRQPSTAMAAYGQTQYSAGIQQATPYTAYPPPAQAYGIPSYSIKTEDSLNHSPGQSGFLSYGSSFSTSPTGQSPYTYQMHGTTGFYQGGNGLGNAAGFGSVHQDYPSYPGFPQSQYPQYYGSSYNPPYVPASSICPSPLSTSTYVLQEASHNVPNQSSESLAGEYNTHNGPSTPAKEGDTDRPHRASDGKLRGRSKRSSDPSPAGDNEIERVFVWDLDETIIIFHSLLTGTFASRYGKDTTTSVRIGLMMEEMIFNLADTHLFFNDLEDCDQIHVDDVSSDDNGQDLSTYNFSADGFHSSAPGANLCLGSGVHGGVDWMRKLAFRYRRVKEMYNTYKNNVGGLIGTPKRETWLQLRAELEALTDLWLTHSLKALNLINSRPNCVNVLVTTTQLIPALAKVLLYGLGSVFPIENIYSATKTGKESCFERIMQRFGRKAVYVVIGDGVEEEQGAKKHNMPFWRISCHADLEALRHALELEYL
Target sequence (Q15475 whole entry, looked up): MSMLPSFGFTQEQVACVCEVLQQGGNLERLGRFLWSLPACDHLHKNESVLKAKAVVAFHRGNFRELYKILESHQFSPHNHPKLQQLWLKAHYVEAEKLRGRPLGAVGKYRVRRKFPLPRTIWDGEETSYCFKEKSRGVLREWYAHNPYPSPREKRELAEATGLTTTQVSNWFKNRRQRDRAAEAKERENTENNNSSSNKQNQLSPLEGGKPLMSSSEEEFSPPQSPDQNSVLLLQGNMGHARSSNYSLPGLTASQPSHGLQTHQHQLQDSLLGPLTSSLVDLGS
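GST-Six1 + His-Eya2 (5X stock: 250/500 nM); Tris pH 8.0, 300 mM NaCl, 0.05% BSA, 0.02% Tween 20; GSH donor/Ni acceptor beads; 1 h 37 °C dark; AlphaScreen readout.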
BAZ2B block: blocks human BAZ2B; Q9UIF8; AlphaScreen BAZ2B-H3K14Ac peptide displacement; Potency, µM (titrated, usually from 114 µM), for inactives: at the highest dose activity change, negative = inhibition, actives largely listed as inhibitors; 360,000 compounds, 4.4% hits; AID 504333; note: potency is the fitted concentration of half-maximal effect; % is set by controls: 0 for no effect and ±100 for the full control effect; nearly all actives have a fitted effect of over 60% in size
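AlphaScreen displacement of biotin-H3(5-23)K14Ac peptide (50 nM final) from BAZ2B (50 nM final) in PBS pH 7.4, 0.01% Tween-20; complex preformed 30 min RT, then compounds (top 110 uM) 30 min RT, beads 20 min dark.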
JMJD2A Tudor: JMJD2A Tudor domain (human) inhibition | O75164 | AlphaScreen JMJD2A-Tudor / H3K4me3 peptide binding | 390,000 compounds, 4.4% hits | Potency, µM (titrated, usually from 114 µM), inactives show top-dose activity change, negative = inhibition, most hits filed as inhibitors; note: potency is the fitted concentration of half-maximal effect; % is set by controls: 0 for no effect and ±100 for the full control effect; nearly all actives have a fitted effect of over 50% in size
G9a block: inhibitors of human histone lysine methyltransferase G9a. Q96KQ7. G9a H3K9 monomethylation, AlphaScreen, 2 h. Potency, µM (titrated, usually from 102 µM), for inactives: at the highest dose activity, negative = inhibition, actives largely listed as inhibitors. 350,000 compounds, 8.8% hits; note: potency is the fitted concentration of half-maximal effect; % is set by controls: 0 for no effect and ±100 for the full control effect; nearly all actives have a fitted effect of over 75% in size
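Quantitative HTS format: methyltransferase activity on a biotin-tagged H3K9 peptide is measured by AlphaScreen, using a rabbit anti-monomethyl-H3K9 antibody with streptavidin donor and anti-IgG acceptor beads. Final levels are 20 nM enzyme, 500 nM peptide, 20 uM SAM; 2 h RT.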
CtBP-E1A inh: inhibitors of CtBP/E1A interaction | AlphaScreen GST-E1A/His-CtBP binding, 1536-well; stronger effect = lower value | activity change, % (concentration not given with the values) | 340,000 compounds, 0.49% hits; in the data active = activity change below about -65%; inconclusive = mostly about -30% to -63%; note: % is set by controls: 0 for no effect and ±100 for the full control effect
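AlphaScreen with 125 nM GST-E1A and 125 nM His-CtBP (5X stocks) in Tris pH 8.0, 300 mM NaCl, BSA, Tween 20, TCEP. Compounds preincubated 2 h at 37 deg C, then glutathione donor/nickel acceptor beads added for 1 h at 37 deg C in dark.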
HP1b chromo inh: HP1-beta chromodomain-methylated histone interaction inhibition; AlphaScreen HP1-beta / biotin-H3K9me3 peptide binding; Potency, µM (series often up to 114 µM), without a hit: at the top dose activity change, negative = inhibition, usual class: inhibitors; 390,000 compounds, 0.56% hits; AID 540317; note: potency is the fitted concentration of half-maximal effect; nearly all actives have a fitted effect of over 70% in size
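HP1-beta protein (50 nM final) preincubated 30 min at room temperature with biotinylated H3(1-18)K9me3 peptide (50 nM) in PBS pH 7.4, 0.01% Tween-20, then compound added for 30 min. AlphaScreen streptavidin donor/nickel chelate acceptor beads (10 ug/mL final), 30 min dark, luminescence read.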
Active calls of the source: *; [ ] = dose if it differs, or a comment. Unless noted, calls come from the whole dose curve; as a rule, active = well fitted inhibition curve with a large enough effect; inconclusive = small, poorly fitted or top-dose-only effect; inactive = no such curve, though single readings can be large or run the other way.

How did C#CCOCCOCCOCCNc1nc(N2CCN(C(=O)Cn3cc(CCCN=C(N)N)nn3)CC2)nc(N2CCN(C(=O)[C@H](CCCCN)n3cc(CC(C)O)nn3)CC2)n1 (stereo not given in full) do in these assays?
Six1-Eya2 blk: -0.6; BAZ2B block: 4.9%; JMJD2A Tudor: -10.6%; G9a block: 16.4%[2.33 µM]; CtBP-E1A inh: 4.8; HP1b chromo inh: 17.4%

How did O=C(CSc1nc2ccccc2s1)Nc1cc(S(=O)(=O)N2CCOCC2)ccc1O do in these assays?
Six1-Eya2 blk: -23.0; BAZ2B block: inconclusive; JMJD2A Tudor: 50.1µM*; G9a block: inconclusive; CtBP-E1A inh: -12.4; HP1b chromo inh: -28.5%

How did Cc1cc2cc(CN(Cc3ccco3)C(=O)C3CCCCC3)c(=O)[nH]c2cc1C do in these assays?
Six1-Eya2 blk: -5.6; BAZ2B block: -1.9%; JMJD2A Tudor: -10.8%; G9a block: inconclusive; CtBP-E1A inh: 5.5; HP1b chromo inh: 28.5%

Results for COc1cccc2c1cc1c(=O)n(CC(=O)NCc3ccc(N(C)C)cc3)nc(C)n12 ?
BAZ2B block: -13.3%; JMJD2A Tudor: -9.5%; G9a block: -2.5%[59 µM]; HP1b chromo inh: 32.6%

Results for CC(C)c1ccccc1NC(=O)CNCCOc1ccccc1F ?
Six1-Eya2 blk: 3.7; BAZ2B block: 50.1µM*; JMJD2A Tudor: 28.2µM*; G9a block: 21.2%; CtBP-E1A inh: 8.1; HP1b chromo inh: inconclusive

How did O=c1[nH]cc(CCc2ccccc2)c2ncncc12 do in these assays?
JMJD2A Tudor: -4.1%; HP1b chromo inh: 28.9%

Results for O=C(CNC(c1ccccc1)c1ccccc1)Nc1ccccc1-c1ccccc1 ?
Six1-Eya2 blk: 3.1; BAZ2B block: -4.3%; JMJD2A Tudor: -15.1%; G9a block: 27.4%[59 µM]; CtBP-E1A inh: 3.1; HP1b chromo inh: 37.3%

Results for COc1ccc(C)cc1NC(=O)CCS(=O)(=O)c1cc2c3c(c1)CCN3C(=O)CC2 ?
BAZ2B block: -15.6%; JMJD2A Tudor: 31.6µM*; G9a block: 8.91µM*; HP1b chromo inh: 70.8µM*

How did Cc1ccc(CNC(=O)c2ccc(Cn3c(=O)c4ccccc4n(CC(=O)Nc4ccc(C)cc4C)c3=O)cc2)cc1 do in these assays?
BAZ2B block: -24.8%; JMJD2A Tudor: -6.5%; G9a block: -1.3%[59 µM]; HP1b chromo inh: 37.3%

How did Cc1ccc(C(=O)O)cc1-n1c(C)cc(C=O)c1C do in these assays?
Six1-Eya2 blk: -16.0; BAZ2B block: 79.4µM*; JMJD2A Tudor: -30.5%; G9a block: inconclusive; CtBP-E1A inh: 0.0; HP1b chromo inh: 14.5%

What do the screens show for `CCn1cc(C(=O)NCc2ccccn2)c(=O)c2cc(F)c(N3CCN(C)CC3)cc21`?
Six1-Eya2 blk: -0.1; BAZ2B block: -0.6%; JMJD2A Tudor: -9.7%; G9a block: 0.447µM*; CtBP-E1A inh: 3.0; HP1b chromo inh: 23.1%

What do the screens show for `O=[N+]([O-])c1ccc(C=Nc2cccc3ccccc23)s1`?
Six1-Eya2 blk: inconclusive; BAZ2B block: 15.8µM*; JMJD2A Tudor: 39.8µM*; G9a block: 10µM*; CtBP-E1A inh: -69.6*; HP1b chromo inh: 12.6µM*

What do the screens show for `Cc1ccc(CCNC(=O)C2CCC(=O)N(Cc3ccccc3F)C2)o1` (stereo not given)?
Six1-Eya2 blk: -3.8; BAZ2B block: -24.4%; JMJD2A Tudor: inconclusive; G9a block: 79.4µM*; CtBP-E1A inh: 0.0; HP1b chromo inh: 24.9%

Results for N#CC(=C(c1ccccc1)c1ccccc1)c1ccccc1 ?
Six1-Eya2 blk: 4.8; JMJD2A Tudor: -2.8%; CtBP-E1A inh: -18.2; HP1b chromo inh: 64.7%

What do the screens show for `O=C(Cn1cc(CN(Cc2ccccc2)Cc2ccccc2)nn1)Nc1cc(C(F)(F)F)ccc1Cl`?
JMJD2A Tudor: -22.6%

What do the screens show for `O=C(COC(=O)c1cc([N+](=O)[O-])ccc1N1CCOCC1)Nc1ncc(Cl)cc1Cl`?
Six1-Eya2 blk: 6.9; BAZ2B block: 44.7µM*; JMJD2A Tudor: inconclusive; G9a block: 9.2%[12.7 µM]; CtBP-E1A inh: -3.9; HP1b chromo inh: 1.1%

What do the screens show for `Cn1nc(-c2ccc(Cl)cc2)c2cc(C(=O)N3CCOCC3)sc21`?
Six1-Eya2 blk: -21.7; BAZ2B block: 11.1%; JMJD2A Tudor: -5.5%; G9a block: -13.4%; CtBP-E1A inh: -13.5; HP1b chromo inh: 41.3%

How did O=[N+]([O-])c1cc([N+](=O)[O-])c(Oc2cccc3c2CCCC3)cc1NN1CCCCC1 do in these assays?
Six1-Eya2 blk: 0.6; JMJD2A Tudor: -34.0%; CtBP-E1A inh: 0.0; HP1b chromo inh: 0.4%

Results for CCOC(=O)c1cc2c(=O)n3ccccc3nc2n(CC2CCCO2)c1=NC(=O)c1ccc(OC)cc1OC (stereo not given) ?
BAZ2B block: -12.8%; JMJD2A Tudor: -19.8%; G9a block: -33.9%[59 µM]; HP1b chromo inh: 27.1%

Results for Cc1[nH]n(-c2ccc(Br)cc2)c(=O)c1/C=N/NC(=O)c1ccccc1 ?
Six1-Eya2 blk: -10.9; BAZ2B block: 31.6µM*; JMJD2A Tudor: 79.4µM*; G9a block: inconclusive; HP1b chromo inh: 38.3%

Results for COc1ccc(S(=O)(=O)NCc2ccncc2)cc1NC(=O)c1ccccc1C ?
Six1-Eya2 blk: 5.1; BAZ2B block: 12.4%; JMJD2A Tudor: -23.5%; G9a block: 8.91µM*; CtBP-E1A inh: -2.6; HP1b chromo inh: 2.8%

Results for CCSc1nnc(NC(=O)CSc2nnc(Cc3cccn3C)n2-c2ccc(F)cc2)s1 ?
Six1-Eya2 blk: -11.0; BAZ2B block: -3.0%; JMJD2A Tudor: -11.1%; G9a block: -8.6%; CtBP-E1A inh: -19.0; HP1b chromo inh: 27.5%

Results for O=C(NCc1ccco1)C1CC(=O)N(c2ccc(Cl)cc2)C1 (stereo not given) ?
Six1-Eya2 blk: -9.8; JMJD2A Tudor: -16.2%; G9a block: -44.8%; CtBP-E1A inh: 2.5; HP1b chromo inh: 23.8%

How did CC(=O)NC(c1ccc(F)c(F)c1)c1nc(-c2ccccc2C)cs1 (stereo not given) do in these assays?
Six1-Eya2 blk: 0.2; CtBP-E1A inh: 1.5

What do the screens show for `O=C(Nc1ccc2nc3n(c(=O)c2c1)CCCCC3)c1ccccn1`?
Six1-Eya2 blk: -16.1; BAZ2B block: -26.7%; JMJD2A Tudor: -24.1%; G9a block: 25.1µM*; CtBP-E1A inh: -15.1; HP1b chromo inh: 9.1%

Results for Cc1ccc(-n2cc(C(=O)OCc3ccc(Cl)cc3)c3ccccc3c2=O)cc1 ?
BAZ2B block: 1.2%; JMJD2A Tudor: -2.9%; G9a block: 18.2%[59 µM]; HP1b chromo inh: 20.3%[57 µM]

What do the screens show for `O=C(c1ccco1)N1CCC2(CC1)CN(c1cccc(-c3ccccc3)c1)C2`?
G9a block: 31.3%[12.7 µM]

Compound activity as filed in PubChem BioAssay.
